The sample as a whole holds a higher share of hits than the screen did.
12-LOX inh: Primary qHTS assay for inhibitors of human arachidonate 12S-lipoxygenase (ALOX12): Round 2 | purified 12hLO, xylenol orange hydroperoxide absorbance | Potency, µM (top dose mostly 108 µM), usual class: inhibitors | 580,000 compounds, 1.1% hits
Target sequence (P18054 whole entry, looked up): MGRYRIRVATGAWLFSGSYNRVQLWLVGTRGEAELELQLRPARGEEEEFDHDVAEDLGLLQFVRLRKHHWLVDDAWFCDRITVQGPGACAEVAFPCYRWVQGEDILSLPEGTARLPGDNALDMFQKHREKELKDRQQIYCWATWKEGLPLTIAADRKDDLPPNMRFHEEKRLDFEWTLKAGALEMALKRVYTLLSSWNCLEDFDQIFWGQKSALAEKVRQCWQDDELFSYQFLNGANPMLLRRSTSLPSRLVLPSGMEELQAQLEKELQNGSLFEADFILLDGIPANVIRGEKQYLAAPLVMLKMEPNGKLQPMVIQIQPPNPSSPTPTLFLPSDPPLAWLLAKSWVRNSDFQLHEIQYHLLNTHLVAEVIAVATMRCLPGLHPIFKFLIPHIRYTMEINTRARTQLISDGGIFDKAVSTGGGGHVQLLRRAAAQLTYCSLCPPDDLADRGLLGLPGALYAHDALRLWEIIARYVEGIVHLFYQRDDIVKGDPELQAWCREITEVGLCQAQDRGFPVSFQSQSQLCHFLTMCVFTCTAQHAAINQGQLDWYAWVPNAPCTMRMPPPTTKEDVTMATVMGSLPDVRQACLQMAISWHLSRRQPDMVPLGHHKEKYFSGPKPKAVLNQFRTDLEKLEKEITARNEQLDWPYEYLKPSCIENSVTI
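Hydroperoxide product was detected by ferrous iron/xylenol orange as the 573 to 405 nm absorbance ratio. Arachidonic acid at 40 uM (final) was turned over for 30 min at room temperature by 150 nM human 12hLO, pH 7.0 Hepes buffer, after 15 min compound preincubation.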
TDP1 cell noCPT: qHTS for Inhibitors of human tyrosyl-DNA phosphodiesterase 1 (TDP1): qHTS in cells in absence of CPT; AID 686978, 2013; DT40 Tdp1-/- hTDP1 cells, no CPT, ATP luminescence, 48 h; Potency, µM (highest dose often 46.2 µM), usual class: inhibitors; 420,000 compounds, 15% hits; further: nearly all actives have a fitted effect of over 55% in size
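Luminescent ATP content (CellTiter-Glo) served as the growth readout. Knockout chicken DT40 cells expressing human TDP1 were exposed to compounds without camptothecin for a minimum 48 hr at 37 °C.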
HT1080 IDH1KD tx: qHTS for induction of synthetic lethality in tumor cells producing 2HG: qHTS for the HT-1080-IDH1KD cell line; HT-1080 IDH1 knockdown viability, ATP luminescence, 48 h; 360,000 compounds, 2% hits; Potency, µM (series often up to 46.1 µM), actives largely listed as cytotoxic; AID 686971, 2013
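In this qHTS, HT-1080 cells depleted of IDH1 are exposed for 48 h at 37 °C to compound titrations. Toxicity is scored from CellTiter-Glo luminescence, with DMSO as full viability and medium alone as none.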
HT1080NT lethal: qHTS for induction of synthetic lethality in tumor cells producing 2HG: qHTS for the HT-1080-NT fibrosarcoma cell line; 360,000 compounds, 1.6% hits; Potency, µM (top dose mostly 46.1 µM), most hits filed as cytotoxic; HT-1080-NT fibrosarcoma viability, CellTiter-Glo ATP luminescence, 48 h;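 further: NT is the 2HG producing partner of a matched IDH1 knockdown line; nearly all actives have a fitted effect of over 55% in size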
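Viability of the 2HG-overproducing fibrosarcoma line after 48 hours of compound exposure at 37 degrees C was determined by luminescence with CellTiter-Glo, and concentration-effect curves were then fitted and categorized.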
DT40 TDP1 CPT: qHTS for Inhibitors of human tyrosyl-DNA phosphodiesterase 1 (TDP1): qHTS in cells in presence of CPT | chicken DT40 Tdp1-/-;hTDP1 cells + 20 nM CPT, ATP luminescence, 48 h | Potency, µM (highest dose often 46.2 µM), hits mostly inhibitors | 420,000 compounds, 12% hits | AID 686979, 2013; further: nearly all actives have a fitted effect of over 55% in size
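Chicken DT40 Tdp1-/- cells stably complemented with human TDP1 were seeded at 400 cells/well in medium containing 20 nM camptothecin, exposed to pin-transferred compounds, and grown at 37 °C for at least 48 hr. Viability was read as ATP luminescence.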
IL1B secr inh: qHTS for Inhibitors of Inflammasome Signaling: IL-1-beta AlphaLISA Primary Screen; THP-1 LPS/ATP IL-1B secretion, AlphaLISA, 16 h; active compounds read low; 360,000 compounds, 4.7% hits; activity change, % at 57.5 µM; AID 743279, 2014; in the data active means activity change below about -50%; inconclusive means mostly about -30% to -49%
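THP-1 cells pretreated 1 hr with compounds (up to 57.5 uM final), then stimulated with LPS (250 ng/mL final) plus ATP (1.25 mM final); secreted IL-1B measured by AlphaLISA after 16 hr, decreased signal indicating inhibition.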
A number is an active result; - = inactive; ? = inconclusive; . = not tested or not shown; ! = a repeat was not active; [ ] = dose if it differs, or a comment. Unless noted, the call rests on the fitted dose curve; in most records, active means well fitted curve in the direction sought with a large enough effect; inconclusive means small, poorly fitted or top-dose-only effect, or another doubt; inactive means no such curve, though single readings can be large; an effect the other way counts as inactive or inconclusive.

SMILES	12-LOX inh	TDP1 cell noCPT	HT1080 IDH1KD tx	HT1080NT lethal	DT40 TDP1 CPT	IL1B secr inh
O=Nc1c(-c2c(O)[nH]c3cc(Br)ccc23)[nH]c2ccccc12	-	14.6µM	8.2µM	5.17µM	?	-105.6
CSc1ccc(CN2CCC(Oc3cccc(C(=O)N4CCCC4)c3)CC2)cc1	-	18µM	-	-	21µM	-
COc1ccc(N2C3=[N+](CCCC3)CC2(C)O)cc1 (stereo not given)	-	3.7µM	-	-[9.24 µM]	4.1µM	-
COc1ccccc1N1CCN(CCCCCCOc2ccc(F)cc2)CC1	-	21µM	-	-	23µM	-
CC1CCCN(C(=O)Cc2cn(Cc3cccc(Cl)c3)c3ccccc23)C1 (stereo not given)	-	15µM	?	?	?	-76
Cc1ccn2c(Nc3ccc4c(c3)OCCO4)c(-c3ccccc3O)nc2c1	-	?	.	.	?	.
Cc1ccc(S(=O)(=O)C(C#N)c2nc3ccccc3nc2N2CC(C)OC(C)C2)cc1C (stereo not given)	-	15µM	-	-	?	-
CCOC(=O)C1=C(N)Oc2cc(O)ccc2C1c1cccc(Cl)c1 (stereo not given)	?	?	7.3µM	9.2µM	?	-
C(=N\N=C1c2ccccc2-c2ccccc21)/c1ccccn1	-	.	.	.	.	.
Cc1ccc(C)c(Cn2c(=O)n(CCCC(=O)NCc3ccco3)c(=O)c3sccc32)c1	-	12µM	9.2µM	?	23µM	-
C=C(C)CSc1cc(C)c(C#N)c2nc3ccccc3n12	?	9.2µM	-	-	21µM	-
COC(=O)CCCC1=CC2=C(c3ccccc3)C(=O)C(C)(OC(=O)C3CCCC3)C(=O)C2=CN1Cc1ccco1 (stereo not given)	-	?	-	-	-	-
Cc1ccc(NCC(=O)N/N=C/c2cccn2C)cc1	-	?	-	-	-	-
CCOC(=O)C1CCN(c2cc(C)nc3cc(-c4cccc(F)c4)nn23)CC1	-	?	-	-	?	-
CC(C)N1CCC(CC(=O)N2CCn3nc(Cc4ccccc4)cc3C2)CC1	-	.	.	.	.	.
COc1ccc(CNC(=O)CCSCc2cccc(Cl)c2)cc1	-	-	-	-	-	-
CCOC(=O)CSc1nc2ccccc2c(=O)n1CCC(=O)NCCc1ccc(OC)c(OC)c1	-	-	-	-	-	-
CSc1ccc(/C=C(/C#N)S(=O)(=O)c2ccc(C)cc2)cc1	-	.	.	.	.	.
Cc1ccccc1Nc1c(-c2cccc(O)c2)nc2cnccn12	-	.	.	.	.	.
Cc1c(C)n(CCN(C)C)c2ncn3nc(-c4ccccc4Cl)nc3c12	-	.	.	.	.	.
CCc1cccc2c(C(=S)N3CCCC3)c[nH]c12	-	-	-	-	-	-
Cc1cccc(NC(=O)c2ccc3c(c2)CCN3S(=O)(=O)c2ccccc2)c1C	-	-	.	.	-	.
COc1cc(C)c(CN2CCC(Cc3ccccc3)CC2)cc1C	?	?	-	-	?	?
CCCNC(=O)C1CCC(Cn2c(=O)c3sccc3n(Cc3ccccc3C)c2=O)CC1 (stereo not given)	-	-	.	.	-	.
COc1ccc(Cl)cc1C(=O)N1CCC2(CC1)NC(=O)N(c1ccccc1)N2	1.78µM	.	.	.	.	.
SMILES	12-LOX inh	TDP1 cell noCPT	HT1080 IDH1KD tx	HT1080NT lethal	DT40 TDP1 CPT	IL1B secr inh
O=C1CNC(=S)N1CCc1ccc(Cl)cc1	-	16µM	-	-	-	-
CCN(CC)C(=O)c1ccc2c(=O)n(Cc3ccc4c(c3)OCO4)c(=S)[nH]c2c1	-	21µM	-	-	15µM	-
COc1ccc2c(c1)[C@H]1[C@H](CO2)[C@H](c2ccccc2)[C@]2(C)C(=O)Nc3cc(F)ccc3C(=O)N12	-	18µM	?	?	?	?
CCn1c(=O)c2c(nc3n2CC(C)CN3CCc2ccccc2)n(C)c1=O (stereo not given)	-	?	-	-	21µM	-
Cn1c(=O)c(C(=O)NNC(=O)c2ccc(Br)cc2)c(O)c2ccccc21	-	18µM	15µM	21µM	?	-
COc1nc(-c2cccs2)cc(-c2ccc(C)cc2)c1C#N	-	13µM	?	?	10µM	-
CNC(=O)N(C1=NCC(C)(C)S1)c1ccc(F)c(Cl)c1	-	18.4µM	-	-	?	-
C[C@@H]1CN([C@H](C)CO)S(=O)(=O)c2ccc(C#Cc3ccccc3)cc2O[C@@H]1CN(C)C(=O)CN(C)C	-	26µM	-	-	16µM	-
O=C(C1CCCN(S(=O)(=O)c2ccc(Br)s2)C1)N1CCN(c2ccccc2F)CC1 (stereo not given)	-	23µM	.	.	?	.
CCCCN(C)CCCNC(=O)c1ccc2nc(N3CCCCC3)sc2c1	-	?	.	.	23.1µM	.
Cc1ccccc1NC(=S)NC(NC(=O)COc1ccccc1)C(Cl)(Cl)Cl (stereo not given)	?	?	-	-	?	-
CSCCOC(=O)C1=C(C)NC(=O)CC1c1ccccc1Cl (stereo not given)	-	?	-	-	?	-
COc1cc(NC(=O)CSc2nnc(-c3ccc(C)cc3)c(=O)[nH]2)cc(OC)c1	-	.	.	.	.	.
CCOC(=O)c1cnc2c(C)cc(Cl)cc2c1N1CCN(C)CC1	-	?	-	-	?	-64.5
COC(=O)Cn1c(CN2CCN(c3ccccc3)CC2)nc2c1c(=O)n(C)c(=O)n2C	-	.	.	.	.	.
CCS(=O)(=O)Nc1cc(-c2cn3ccc(C)cc3n2)ccc1C	-	21µM	.	.	?	.
CCn1nc(C)c(C2C(C#N)=C(N)Oc3n[nH]c(C)c32)c1C (stereo not given)	-	-	-	-	-	-
O=C(O)/C=C/C(=O)Nc1ccc(OC(F)(F)Cl)cc1	-	-	-	-	-	-
CC(=O)Nc1ccc(SCCN2CC[C@@H](C(C)(C)C)CCC2=O)cc1	-	13µM	-	-	?	-
CCOc1cccc2c1OC1(C)CC2NC(=O)N1c1cccc(C(=O)N2CCN(c3ccccn3)CC2)c1 (stereo not given)	-	-	-	-	-	-65.5
O=C(O)Cc1cn(Cc2cccc(Cl)c2)c2ccccc12	-	-	-	-	-	-
Cc1cc(Cl)c(S(=O)(=O)NC2CCCC2)cc1OCC(=O)NC1CCCCC1	-	23µM	20µM	-	26µM	-
COc1ccccc1-c1nnc(NC(=O)CCS(=O)(=O)c2ccc(F)cc2)o1	-	9.2µM	-	-	8.2µM	-
Cc1cc(N2CCCCC2)nc2ccc(NC(=O)c3cccc(Cl)c3)cc12	-	21µM	.	.	23µM	.
COC(=O)[C@]12CCCCC=C1N(CCC1=CCCCC1)C(=O)[C@H](CC(=O)NCCc1ccccc1OC)C2	-	?	?	?	16µM	-52
COc1ccc2c(C)cc(Sc3nnnn3-c3ccccc3)nc2c1	-	?	-	-	?	-95
COc1cc(C(=O)C(=O)c2cc(OC)c(O)c(OC)c2)cc(OC)c1O	-	-	-	-	-	-
COc1ccc(C(=O)/C=C/c2cn(CN3CCN(C)CC3)c3ccccc23)cc1	.	?	?	-[9.24 µM]	-	-68.2

High-throughput results deposited in PubChem by National Center for Advancing Translational Sciences (NCATS).
